Compound activity as filed in PubChem BioAssay.
In the library only some 3.7% were active in any assay of this set; here they are far more common.
tim10-1 inh: growth inhibitors of tim10-1 mutant yeast. inhibition, % at 20 µM. 2.2% of 330,000 active. S. cerevisiae tim10-1 ts strain growth, BacTiter-Glo, 24 h;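 active = inhibition of at least 40%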;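 note: mutant grown at 25 °C; 0% = DMSO wells with yeast and 100% = wells holding no yeast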
TIM10 inh: TIM10 yeast growth inhibition | AID 463195 | 1.4% of 330,000 active | S. cerevisiae TIM10 strain growth, BacTiter-Glo luminescence, 24 h | inhibition, % at 10 µM;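 active = inhibition of 40% or more at the single tested concentration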;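 note: wild-type TIM10 isogenic control strain grown at permissive 25 °C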
Rce1 inhib: yeast Ras-converting enzyme inhibition. Q03530. yeast membranes, quenched prenylated peptide cleavage fluorescence. calls only. 0.27% of 290,000 active. AID 2563;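 active = fall in fluorescence gain of 50% or more versus controls, with final raw signal at or below 3038400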;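 note: plate controls were neutral control wells for no effect and wells lacking membranes for full effect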
Target sequence (Q03530 whole entry, looked up): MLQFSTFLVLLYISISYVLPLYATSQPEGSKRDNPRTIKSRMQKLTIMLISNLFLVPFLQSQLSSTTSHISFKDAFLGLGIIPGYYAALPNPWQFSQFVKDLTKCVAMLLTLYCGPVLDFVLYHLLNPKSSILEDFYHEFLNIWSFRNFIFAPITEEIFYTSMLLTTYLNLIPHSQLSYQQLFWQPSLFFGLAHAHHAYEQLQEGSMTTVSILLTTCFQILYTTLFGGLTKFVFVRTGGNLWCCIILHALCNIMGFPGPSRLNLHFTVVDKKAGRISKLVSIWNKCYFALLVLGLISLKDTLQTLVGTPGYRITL
tim23-1 inh: inhibits growth of tim23-1 mutant yeast; S. cerevisiae tim23-1 growth, BacTiter-Glo luminescence, 24 h; inhibition, % at 20 µM; 1.3% of 330,000 active;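 active = growth inhibition of the mutant yeast at or above 50%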;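 note: temperature-sensitive mutant grown at 25 °C; plate controls were DMSO-treated mutant yeast for no effect and medium wells lacking yeast for full effect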
PfHsp90 set2: reduces growth (ATP signal) of yeast expressing P. falciparum Hsp90; S. cerevisiae expressing PfHsp90, BacTiter-Glo ATP, 48 h; yeast lacking PDR1 and PDR3 efflux regulators; inhibition, % at 9.4 µM; 0.32% of 310,000 active; AID 504621;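 active = every replicate shows inhibition above about 80%, whatever the replicate mean, limit read from the data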;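 note: 0% = DMSO neutral controls and 100% = 20 µM radicicol positive controls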
tim10-1 confirm: tim10-1 yeast growth inhibition, confirmed; shares compounds with tim10-1 inh; S. cerevisiae tim10-1 ts strain growth, BacTiter-Glo, 24 h; inhibition, % at 20 µM; 56% of 7,400 active;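 active = inhibition of yeast growth at or above a set limit in either of two repeat tests at 20 µM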;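 note: tim10-1 mutant grown at permissive 25 °C to find synthetic lethal compounds; 0% = DMSO yeast wells and 100% = medium wells without yeast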
TIM10 conf: confirmation of TIM10 yeast growth inhibitors. 63% of 4,600 active. shares compounds with TIM10 inh. AID 463215. inhibition, % at 10 µM. S. cerevisiae tim10 strain growth, BacTiter-Glo luminescence, 24 h;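 active = inhibition of yeast growth at or above a set limit in either of two replicates at 10 µM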;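 note: this counterscreen used the strain with wild-type TIM10; 0% = yeast with DMSO and 100% = medium wells lacking yeast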
tim23-1 confirm: tim23-1 yeast growth inhibition, confirmed. shares compounds with tim23-1 inh. S. cerevisiae tim23-1 growth, BacTiter-Glo luminescence, 24 h. inhibition, % at 20 µM. 83% of 4,400 active;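 active = inhibition above about 39% in either of two replicate wells at 20 µM, limit read from the data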;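 note: temperature-sensitive tim23-1 mutant grown at 25 °C; 0% = DMSO wells with yeast and 100% = medium wells without yeast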
Starred values were filed as active, the others as inactive.

Screening O=C(c1ccc(Cl)cc1)C(CN1CCCC1)c1ccccc1 (configuration not stated) returned tim10-1 inh 61.6*, TIM10 inh 46.3*, Rce1 inhib inactive, tim23-1 inh 56.8*, PfHsp90 set2 -49.6, tim10-1 confirm 26.1, TIM10 conf 51.0* and tim23-1 confirm 6.5.
`O=C1NC2(CCCCCC2)N=C1c1ccc(Br)cc1` gave tim10-1 inh 18.9, TIM10 inh 1.8, Rce1 inhib inactive, tim23-1 inh 9.8 and PfHsp90 set2 8.2.
For CCc1cc(-c2nc(N)ncc2-c2csc(C)n2)c(O)cc1OC the results were tim10-1 inh 26.8, TIM10 inh 18.1, Rce1 inhib inactive, tim23-1 inh 27.9 and PfHsp90 set2 -22.4.
Screening CCCCn1c(N)c(N(CC(C)C)C(=O)C2CCN(c3ncnc4sc(C)c(C)c34)CC2)c(=O)[nH]c1=O returned tim10-1 inh 4.8, TIM10 inh 3.3, Rce1 inhib inactive, tim23-1 inh 5.5 and PfHsp90 set2 -10.4.
Clc1ncnc2scc(-c3ccc(Br)cc3)c12 was read as tim10-1 inh 40.0, TIM10 inh 5.3, Rce1 inhib inactive, tim23-1 inh 50.1*, PfHsp90 set2 8.7, tim10-1 confirm 24.5 and tim23-1 confirm 51.8*.
For O=C(Nc1ccccc1)c1ccc(=O)[nH]n1 the results were tim10-1 inh 14.3, TIM10 inh -15.3, Rce1 inhib inactive, tim23-1 inh 20.3 and PfHsp90 set2 -19.5.
CCN(CC)S(=O)(=O)c1ccc(NC(=O)CO/N=C(\N)c2ccccc2)cc1 was read as tim10-1 inh 14.4, TIM10 inh 1.6, Rce1 inhib inactive and tim23-1 inh 13.1.
COc1ccc(CCNS(=O)(=O)c2ccc3c(c2)OCCO3)cc1 was read as tim10-1 inh 49.7*, TIM10 inh 49.1*, Rce1 inhib inactive, tim23-1 inh 59.3*, PfHsp90 set2 8.4, tim10-1 confirm 42.5*, TIM10 conf -29.9 and tim23-1 confirm 55.5*.
Screening C[C@@]12C(=O)Nc3cc(F)c(F)cc3C(=O)N1[C@H]1c3ccccc3OC[C@@H]1[C@@H]2c1ccccc1 returned PfHsp90 set2 37.9.
O=C(c1ccccc1)C(CCC(CN1CCOCC1)C(=O)c1ccccc1)CN1CCOCC1 (configuration not stated) was read as tim10-1 inh 53.8*, TIM10 inh 60.0*, Rce1 inhib inactive, tim23-1 inh 52.6*, PfHsp90 set2 11.5, tim10-1 confirm 48.5*, TIM10 conf 67.9* and tim23-1 confirm 46.6*.
O=C(COC(=O)CCC(=O)c1ccc(F)cc1)Nc1cccc(S(=O)(=O)N2CCCC2)c1 was read as tim10-1 inh 18.1, TIM10 inh 6.1, Rce1 inhib inactive, tim23-1 inh -1.3 and PfHsp90 set2 -19.4.
For CCC1SC(CC)C(=O)N(CC(=O)Nc2ccc3c(c2)OCO3)C1=O (configuration not stated) the results were tim10-1 inh 14.1, TIM10 inh 19.1, tim23-1 inh 7.9 and PfHsp90 set2 6.2.
